# Records with an inconclusive call do not appear. A number with no mark means an inactive call. Calls of active or inactive are those of the source. The call rests on the fitted dose curve; in most records, active means well fitted cell-killing curve with a large enough effect; inconclusive means small, poorly fitted or top-dose-only effect, or effect the other way; inactive means flat fitted curve, though single readings scatter. Where a SMILES comes first, the peptide text is derived from it. [ ]: non-standard residue; d: D form. Ala(indol-2-yl) = N[C@@H](Cc1cc2ccccc2[nH]1)C(=O)O; Aib = CC(C)(N)C(=O)O
# Tested on: CASKI
# Assay: Primary qHTS to identify gynecologic anti-cancer compounds using libraries of approved drugs and bioactive compounds (AID 1345084); further: nearly all actives have a fitted effect of over 55% in size
# Settings: Gynecologic cancer cell panel viability, ATPlite luminescence, 48 h; series mostly up to 57.5 µM
# Procedure, shortened: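 Cytotoxicity screen measuring ATP content by luciferase luminescence. Each compound is applied at five concentrations for 48 h at 37 C with 5% CO2.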
# On the % scale 0 is the no-effect control and ±100 the full control effect; potency means the concentration at half of the fitted maximal effect.
SMILES,Potency,"activity change, negative = cytotoxicity"
CCC(C)/C=C(C)/C=C/C1=CC2=C(Cl)C(=O)C(C)(OC(C)=O)C(=O)C2=CO1 (stereo unspecified),inactive,–
C[C@H]1O[C@@H](O[C@H]2CC[C@]3(C=O)C4CC[C@]5(C)[C@@H](C6=CC(=O)OC6)CC[C@]5(O)[C@@H]4CC[C@]3(O)C2)C[C@@H](O)[C@@H]1O (stereo partly specified),355 nM (active),–
C=C1[C@@H](C)[C@H]2[C@H](Cc3ccccc3)NC(=O)[C@]23OC(=O)/C=C/C(=O)CCC[C@@H](C)C/C=C/[C@H]3[C@@H]1O,15800 nM (active),–
COC1CC(O[C@H]2CC[C@@]3(C)C(CCC4C3CC[C@]3(C)[C@@H](C5=CC(=O)OC5)CC[C@]43O)C2)OC(C)C1O (stereo partly specified),141 nM (active),–
CC(C)(C)[C@]1(O)C[C@@H]2OC(=O)C[C@@]23C(=O)O[C@@H]2OC(=O)[C@@H](O)[C@]213,inactive,–
C[C@H]1C/C=C/[C@H]2[C@@H]3O[C@]3(C)[C@@H](C)[C@H]3[C@H](Cc4ccccc4)NC(=O)[C@]32OC(=O)O/C=C/[C@@](C)(O)C1=O,inactive,–
CNC(=O)c1cc(C#N)cc(C)c1NC(=O)c1cc(Br)nn1-c1ncccc1Cl,inactive,–
OCc1nnc2n1-c1ccc(Cl)cc1C(c1ccccc1Cl)=NC2,inactive,–
CN[C@@H]1C[C@H]2O[C@@](C)([C@@H]1OC)n1c3ccccc3c3c4c(c5c6ccccc6n2c5c31)C(=O)NC4,251 nM (active),–
CC[C@@H]1C[C@H]2CC[C@H](O2)[C@H](C)C(=O)O[C@@H](C)C[C@@H]2CC[C@@H](O2)[C@@H](C)C(=O)O[C@H](CC)C[C@H]2CC[C@H](O2)[C@H](C)C(=O)O[C@@H](C)C[C@@H]2CC[C@@H](O2)[C@@H](C)C(=O)O1,447 nM (active),–
CC(=O)O[C@@H]1[C@@H](O)[C@H]2O[C@@H]3C=C(C)[C@@H](O)C[C@]3(CO)[C@]1(C)[C@]21CO1,3980 nM (active),–
CO[C@H]1C[C@H](O[C@H]2CC[C@@]3(C)C(=CCC4C3CC[C@]3(C)[C@@H](C5=CC(=O)OC5)CC[C@]43O)C2)O[C@@H](C)[C@@H]1O[C@@H]1O[C@H](CO[C@@H]2O[C@H](CO)[C@@H](O)[C@H](O)[C@H]2O)[C@@H](O)[C@H](O)[C@H]1O (stereo partly specified),–,22.6% [at 11.6 µM]
C=C1[C@@H](C)[C@H]2[C@H](Cc3ccccc3)NC(=O)[C@]23[C@H](OC(C)=O)/C=C/[C@](C)(O)C(=O)[C@@H](C)C/C=C/[C@H]3[C@@H]1O,inactive,–
c1cncc(OC[C@@H]2CCN2)c1,inactive,–
C[N@@+]1(CC2CC2)CC[C@]23c4c5ccc(O)c4O[C@H]2C(=O)CC[C@@]3(O)[C@H]1C5,inactive,–
COc1ccc2c3c([nH]c2c1)C(C=C(C)C)N1C(=O)C2CCCN2C(=O)C1C3 (stereo unspecified),inactive,–

SMILES,Potency,"activity change, negative = cytotoxicity"
CC(=O)OC[C@]12C[C@H](OC(=O)CC(C)C)C(C)=C[C@H]1O[C@@H]1[C@H](O)[C@@H](O)[C@@]2(C)[C@]12CO2,224 nM (active),–
CC(C)(NC(=O)[C@@H](N)Cc1ccc(O)cc1)C(=O)N[C@@H](Cc1cc2ccccc2[nH]1)C(=O)N[C@@H](Cc1ccccc1)C(=O)O (H-Y[Aib][Ala(indol-2-yl)]F-OH),–,4.29% [at 11.6 µM]
C[C@]12CC[C@H](O)C[C@H]1CC[C@@H]1[C@@H]2[C@H](O)C(=O)[C@]2(C)[C@@H](c3ccc(=O)oc3)CC[C@]12O,398 nM (active),–
CC[C@H]1C2CC3[C@@H]4N(C)c5ccccc5[C@]45C[C@@H]([C@H]2[C@H]5O)N3[C@@H]1O,inactive,–
CC(=O)OC[C@]12C[C@H](OC(=O)CC(C)C)C(C)=C[C@H]1O[C@@H]1[C@H](O)[C@@H](OC(C)=O)[C@@]2(C)[C@@]12CO2,199 nM (active),–
CC1=C[C@H]2O[C@@H]3C[C@H]4OC(=O)/C=C/C=C/C(=O)OCC/C(C)=C/C(=O)OC[C@@]2(CC1)[C@]4(C)[C@]31CO1,112 nM (active),–
C=C(CO)C(=O)O[C@H]1CC(=C)[C@@H]2C[C@H](O)C(=C)[C@@H]2[C@H]2OC(=O)C(=C)[C@@H]21,inactive,–
CC1CCCC(=O)CCC/C=C/c2cc(O)cc(O)c2C(=O)O1 (stereo unspecified),inactive,–
O=C(OC[C@H]1O[C@@H](Oc2ccc(O)cc2CO)[C@H](O)[C@@H](O)[C@@H]1O)c1ccccc1,inactive,–
CC(=O)OC[C@]12C[C@H](O)C(C)=C[C@H]1O[C@@H]1[C@H](O)[C@@H](O)[C@@]2(C)[C@]12CO2,7940 nM (active),–
CC[C@H]1C[C@@H]2CC[C@@H](O2)[C@@H](C)C(=O)O[C@H](CC)C[C@H]2CC[C@H](O2)[C@H](C)C(=O)O[C@@H](C)C[C@@H]2CC[C@@H](O2)[C@@H](C)C(=O)O[C@H](CC)C[C@H]2CC[C@H](O2)[C@H](C)C(=O)O1,447 nM (active),–
CC(=O)OC[C@]12C[C@H](O)C(C)=C[C@H]1O[C@@H]1[C@H](O)[C@@H](OC(C)=O)[C@@]2(C)[C@]12CO2,31.6 nM (active),–
CO[C@H]1[C@H](O)[C@H](O[C@H]2CC[C@]3(C=O)C4CC[C@]5(C)[C@H](C6=CC(=O)OC6)CC[C@]5(O)C4CC[C@@H]3C2)O[C@@H](C)[C@@H]1O (stereo partly specified),224 nM (active),–
C[C@H]1O[C@@H](n2cnc3c(N)ncnc32)C[C@@H]1O,inactive,–
CO[C@H]1[C@@H](O)[C@@H](C)O[C@@H](O[C@@H]2C=C3C(OC(C)=O)CC4(O)C(CC[C@]5(C)[C@@H](C6=CC(=O)OC6)CC[C@]45O)[C@@]3(C)CC2)[C@@H]1O (stereo partly specified),2820 nM (active),–
